# Screening data from PubChem.
# The list is not random: actives were taken first. Their share in the collection is about 0.88%.
# RGS4 inh = Inhibitors of Regulator of G Protein Signaling (RGS) 4: qHTS; AID 504845, 2011; hit rate 0.039% among 390,000; Potency, µM (series often up to 114 µM), without a hit: at the top dose activity change, negative = inhibition, usual class: inhibitors; Transcreener GDP fluorescence polarization, RGS4-accelerated GTP hydrolysis; active = well fitted curve in the direction sought with a large enough effect; inconclusive = small, poorly fitted or top-dose-only effect, or another doubt; inactive = no such curve, though single readings can be large; an effect the other way counts as inactive or inconclusive; note: potency is the fitted concentration of half-maximal effect; % is set by controls: 0 for no effect and ±100 for the full control effect; nearly all actives have a fitted effect of over 75% in size
#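 MLSMR compounds (23 nl, pin-transferred) preincubated 10 min at room temperature with a 500nM (2x) first reagent, then RGS4 at 900nM (2x) plus Transcreener GDP mix added; fluorescence polarization (620/688 nm) read before and after 90 min at 30 °C.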
# CtBP-E1A blk = qHTS Assay for Inhibitors of the CtBP/E1A Interaction; hit rate 0.49% among 340,000; CtBP / adenovirus E1A interaction (AlphaScreen); activity change, % (test concentration not listed); AlphaScreen GST-E1A/His-CtBP binding, 1536-well; active compounds read low; note: % is set by controls: 0 for no effect and ±100 for the full control effect
#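 Homogeneous bead-based format: GST-tagged E1A captured on glutathione donor beads, His-tagged CtBP on nickel acceptor beads; compounds precede bead addition by 2 h at 37 °C.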
# Six1-Eya2 blk = qHTS Assay for Inhibitors of the Six1/Eya2 Interaction | activity change, % (test concentration not listed) | hit rate 0.56% among 360,000 | Homeobox protein SIX1 (Homo sapiens) + Protein phosphatase EYA2 (Homo sapiens), … | AlphaScreen GST-Six1/His-Eya2 binding, biochemical; active compounds read low; note: % is set by controls: 0 for no effect and ±100 for the full control effect
# Target sequence (O00167 whole entry, looked up): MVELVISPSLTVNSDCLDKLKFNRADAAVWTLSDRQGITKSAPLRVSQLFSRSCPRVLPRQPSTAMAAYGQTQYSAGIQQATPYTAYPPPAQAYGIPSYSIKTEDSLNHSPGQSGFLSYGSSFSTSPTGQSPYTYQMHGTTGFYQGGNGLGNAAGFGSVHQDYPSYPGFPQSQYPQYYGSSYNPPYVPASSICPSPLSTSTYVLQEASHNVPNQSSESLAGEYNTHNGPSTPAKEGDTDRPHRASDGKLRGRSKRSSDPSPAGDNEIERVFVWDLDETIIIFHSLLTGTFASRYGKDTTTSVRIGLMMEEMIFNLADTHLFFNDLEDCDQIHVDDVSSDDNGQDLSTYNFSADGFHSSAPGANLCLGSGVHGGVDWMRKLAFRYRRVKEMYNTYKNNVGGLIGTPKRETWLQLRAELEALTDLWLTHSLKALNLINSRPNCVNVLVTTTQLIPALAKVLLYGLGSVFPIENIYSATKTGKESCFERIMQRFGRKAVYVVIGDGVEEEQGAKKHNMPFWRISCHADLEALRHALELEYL
# Target sequence (Q15475 whole entry, looked up): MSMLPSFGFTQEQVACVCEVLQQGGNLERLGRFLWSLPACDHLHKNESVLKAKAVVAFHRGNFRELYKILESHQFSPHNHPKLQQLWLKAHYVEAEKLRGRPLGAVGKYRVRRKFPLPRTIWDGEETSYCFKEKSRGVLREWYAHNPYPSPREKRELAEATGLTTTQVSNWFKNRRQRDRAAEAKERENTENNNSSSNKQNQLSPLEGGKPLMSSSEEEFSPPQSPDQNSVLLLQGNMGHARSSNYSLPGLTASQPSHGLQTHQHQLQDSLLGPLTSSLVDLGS
#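 Six1/Eya2 binding was read as AlphaScreen signal after compounds were pinned into GST-Six1 plus His-tagged Eya2 (5X stock 250/500 nM) in pH 8.0 Tris/NaCl/TCEP buffer, beads added, then incubated 1 h, 37 C, dark.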
# GRP78 ERSR act = qHTS for Inducers of the Endoplasmic Reticulum Stress Response (ERSR) in Human Glioma: qHTS | U87-MG GRP78 promoter luciferase reporter, 16 h | Potency, µM, for inactives: top-dose activation, hits mostly activators | hit rate 0.02% among 420,000 | AID 602332, 2012; active = well fitted curve in the direction sought with a large enough effect; inconclusive = small, poorly fitted or top-dose-only effect, or another doubt; inactive = no such curve, though single readings can be large; an effect the other way counts as inactive or inconclusive; note: potency is the fitted concentration of half-maximal effect; series mostly up to about 76 µM; % of control where 0% means no effect; nearly all actives have a fitted effect of over 35% in size
#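 Stably transfected U87-MG human glioma cells carrying a GRP78-based luminescent sensor were seeded at 1000 cells/well, pin-dosed with compounds and incubated 16 h. Luciferase reagent was then added, and end-point luminescence was read after 10 min at room temperature.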
# pAkt inh = HTS Assay for Inhibitors of Akt Phophorylation: Primary Screen | Neuro2A IGF-stimulated pAkt S473 HTRF, 20 min; active compounds read low | activity change, % for hits at 50 µM | hit rate 0.32% among 360,000 | AID 651550, 2012; in the data active = activity change below about -80%; inconclusive = mostly about -51% to -80%; note: % is set by controls: 0 for no effect and ±100 for the full control effect
#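 Neuro2A cells in DMEM with 0.5% FBS, overnight at 37 deg C, given compound at single 50 µM final, then IGF (6 nM final) for 20 min at 37 deg C. Lysed; phospho-Akt Ser473 by HTRF after 24 h, 665/615 ratio.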
# * = called active by the depositor; i = inactive; ? = inconclusive; · = not tested or not shown; ! = a repeat was not active; [ ] = remark or other dose. Cut-off read from the data, not from the text of the source, unless noted: active = activity change below about -65%; inconclusive = mostly about -30% to -63%; inactive = weaker than that.
SMILES,RGS4 inh,CtBP-E1A blk,Six1-Eya2 blk,GRP78 ERSR act,pAkt inh
O=[N+]([O-])c1cc(/C=N/N/C(=N/c2ccccn2)c2ccccn2)ccc1O,-6%,?,-86*,5%,i
CCn1c(SCC(=O)Nc2nc3ccccc3s2)nnc1-c1ccc(Br)cc1,2%,0,7,-4%,-89%*
C/C(=N\NC(=O)C(C)Oc1ccc([N+](=O)[O-])cc1)c1ccccn1 (stereo not given),-11%,-94*,-88*,-7%,i
Cc1cc(C)n2c(Nc3c(C)cccc3C)c(-c3ccccn3)nc2n1,·,?,-90*,·,i
COCCNC(=O)c1cc(C)ccc1C,-17%,4,8,-4%,i
COC(=O)c1ccc2c(c1)NC(=O)c1ccccc1S2,-22%,4,5,-5%,i
NC(c1csc(Nc2ccccn2)n1)C1CCCCC1 (stereo not given),·,-80*,?,-1%,i
Oc1cccc(/C=N/NC(=S)Nc2cccnc2)c1O,-36%,-95*,-91*,1%,i
O=C(Oc1c(CN2CCOCC2)cc(Cl)c2cccnc12)c1ccccc1F,-18%,-91*,-91*,-4%,i
O=C([C@@H]1C[C@@H](Sc2nc3ccccc3[nH]2)CN1Cc1ccc(C(F)(F)F)cc1)N1CCN(c2ccccc2F)CC1,·,·,·,5%,·
CCc1ccc(N2CC(C(=O)N/N=C/c3ccccc3OC)CC2=O)cc1 (stereo not given),-26%,11,2,0%,i
Cn1nnnc1SCC1=C(C(=O)O)N2C(=O)[C@@H](NC(=O)[C@H](OC=O)c3ccccc3)[C@H]2SC1,·,·,·,-3%,·
OC(COc1ccccc1Br)CN1CCNCC1 (stereo not given),3%,-7,8,-3%,i
CCOc1c(C)cc2[nH]c(CCC(=O)O)nc2c1C,28%,0,9,8%,-112%*
O=C1NC2(CCCc3ccccc32)C(=O)N1Cc1nnc(-c2ccccc2Br)o1 (stereo not given),-20%,-1,-11,-4%,i
CCCC(=O)NC(c1ccccc1Cl)c1ccc2cccnc2c1O (stereo not given),4%,?,-85*,-3%,i
Brc1cc(Br)c2ncnc(N3CCCCC3)c2c1,-15%,21,15,0%,-82%*
O=C(COC(=O)C1CC(=O)N(Cc2ccco2)C1)c1ccc(OC(=O)c2ccco2)cc1 (stereo not given),?,0,?,-1%,i
Cc1ccccc1-c1nc2ccccc2[nH]1,27%,-1,8,1%,-124%*
O=[N+]([O-])c1ccc(N/N=C2\CC3CC=CC23)c([N+](=O)[O-])c1 (stereo not given),-3%,-16,-69*,-2%,i
COc1ccc(CCn2c(N)c(S(=O)(=O)c3cccs3)c3nc4ccccc4nc32)cc1OC,-6%,8,-67*,-1%,i
CC(=NNC(=O)c1ccncc1)c1ccc(O)cc1O,1%,-76*,?,-4%,i
CCC1(C2CCN(C(=O)c3ccc(C)cc3C)CC2)NC(=O)N(CCc2scnc2C)C1=O (stereo not given),·,·,·,-3%,·
O=C(NCc1cccs1)Nc1cccs1,-40%,-1,-7,2%,-114%*
CN1/C(=C\C(=O)c2cccs2)Sc2ccccc21,-29%,28,-12,-9%,-104%*
SMILES,RGS4 inh,CtBP-E1A blk,Six1-Eya2 blk,GRP78 ERSR act,pAkt inh
COc1ccc(-c2cc(C(=O)NCc3ccc(Cl)cc3)no2)cc1OC,10%,2,3,-4%,-92%*
Nc1c(C(=O)Nc2ccc(C(=O)O)cc2)sc2nc3c(cc12)CCCC3,-8%,·,·,-7%,·
O=C(C1CC12CCN(Cc1cccc3cccnc13)CC2)N1CCN(Cc2cccs2)CC1 (stereo not given),·,·,·,-3%,·
Cc1c(F)cccc1Cn1cnc2c(cnn2C(C)(C)C)c1=O,·,·,·,-1%,·
N#Cc1ccsc1NC(=O)c1ccccn1,9%,?,-67*,3%,i
O=C(Nc1cc(C(F)(F)F)ccc1N1CCOCC1)c1cccnc1Cl,4%,-1,9,1%,-111%*
CCCSc1nnc(NC(=O)CSc2sc3c(O)cc(=O)[nH]c3c2C#N)s1,-28%,-2,-24,-4%,i
COc1ccc2nc(/N=C/c3c(C)[nH]n(-c4ccc(C)cc4C)c3=O)sc2c1,25%,-88*,-70*,2%,i
COc1cc(N=Nc2cccc(S(N)(=O)=O)c2)c2ccccc2c1N,-20%,-71*,?,0%,i
C[C@](N)(Cc1ccc(O)c(O)c1)C(=O)O,27µM*!,2,-28,0%,i
Cc1ccc2nc(-c3ccccn3)c(NC3CCCC3)n2c1,2%,-73*,?,-3%,i
COc1cc(OC)cc(C(=O)NNC(=O)c2ccc3ccccc3n2)c1,-13%,-3,-13,?,i
COc1cc(OC)cc(C(=O)Oc2c(CN3CCOCC3)cc(Cl)c3cccnc23)c1,-10%,?,?,-2%,i
COc1cc(C(C#N)N2N=C(c3ccccc3)CC2c2ccccc2)ccc1O (stereo not given),-3%,5,0,15%,-113%*
O=C(Nc1ccccc1C(=O)O)c1cccc(NC(=O)c2ccccc2Br)c1,-3%,-10,-7,8%,i
CC(=O)Oc1ccc(-c2nc(-c3ccccc3)no2)cc1,·,·,·,-4%,·
CCCOc1ccc(CC(=O)NCc2ccco2)cc1OC,3%,-15,-8,-4%,i
COc1ccc(OC)c(NC2=NC3(CCCC3)N=C(N)N2)c1,-22%[56.9 µM],?,-68*,-7%,i
C[N+]1(CC(=O)c2ccc(O)c(O)c2)CCOCC1,·,·,·,-3%,·
COc1cccc(NC(=O)CSc2ccc3nnc(-c4cccnc4)n3n2)c1,6%,?,-23,2%,i
CCN1CCCC1CNC(=O)c1cnn(-c2ncc(C)c(-c3ccc(F)cc3)n2)c1C(C)C (stereo not given),·,·,·,-5%,·
COc1ccc(/C=C\c2nc(=O)c3ccccc3o2)cc1,-15%,-69*,15,-15%,i
